Experiments:
Conditions in all cases: concentration: 1 μM, replicates: in singlicate; n = 1
NEK4 = test system: NEK4
NEK5 = test system: NEK5
NEK6 = test system: NEK6
NEK7 = test system: NEK7
NEK9 = test system: NEK9
NIK = test system: T1, NIK
T1 construct: gene MAP3K14

NIM1 = test system: T2, NIM1
T2 construct: gene MGC42105

NLK = test system: NLK
OSR1 = test system: T3, OSR1
T3 construct: gene OXSR1

PAK1 = test system: PAK1
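Further: KINOMEscan kinase panel screen.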

SMILES	%Inh (NEK4)	%Inh (NEK5)	%Inh (NEK6)	%Inh (NEK7)	%Inh (NEK9)	%Inh (NIK)	%Inh (NIM1)	%Inh (NLK)	%Inh (OSR1)	%Inh (PAK1)
Nc1nc(N)c2nc(-c3ccccc3)[nH]c2n1 [SKF-12778]	8%	10%	5%	9%	6%	0%	0%	2%	22%	0%
COc1cc(Nc2nccc(N3CCC(NC(=O)C(C)c4ccc(Cl)cc4)C3)n2)cc(OC)c1OC (stereo not drawn) [GSK1379757]	0%	95.5%	0%	0%	19%	0%	0%	0%	0%	10%
OCCCNc1nccc(-c2c(-c3cccc(C(F)(F)F)c3)nn3cc(C(F)(F)F)ccc23)n1 [GW630813]	0%	5%	0%	0%	1%	0%	0%	92.7%	0%	0%
